IL-1B inflam inh: inflammasome signaling inhibition, IL-1 beta readout | activity change, % at 57.5 µM | AID 743279 | THP-1 LPS/ATP IL-1B secretion, AlphaLISA, 16 h; stronger effect = lower value | hit rate 4.7% among 360,000; in the data active = activity change below about -50%; inconclusive = mostly about -30% to -49%
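Secreted IL-1B measured by AlphaLISA bead assay after 16 h compound exposure of THP-1 cells; compounds (final up to 57.5 uM) added 1 h before LPS (250 ng/mL) and ATP (1.25 mM) stimulation; lower signal means less secretion.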
DT40 TDP1 no CPT: qHTS for Inhibitors of human tyrosyl-DNA phosphodiesterase 1 (TDP1): qHTS in cells in absence of CPT. DT40 Tdp1-/- hTDP1 cells, no CPT, ATP luminescence, 48 h. Potency, µM (doses to about 46.2 µM), without a hit: top-dose activity change, negative = growth inhibition, usual class: inhibitors. hit rate 15% among 420,000; note: potency is the fitted concentration of half-maximal effect; nearly all actives have a fitted effect of over 55% in size
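Chicken DT40 Tdp1-/- cells complemented with human TDP1, screened without camptothecin (DMSO vehicle only), 400 cells/well. Compounds pin-transferred, cells incubated at 37 °C for at least 48 hr. Growth read as ATP-dependent luminescence (CellTiter-Glo, 30 min at RT).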
DT40 TDP1 CPT: DT40-hTDP1 cell growth loss with CPT; chicken DT40 Tdp1-/-;hTDP1 cells + 20 nM CPT, ATP luminescence, 48 h; Potency, µM (highest dose often 46.2 µM), without a hit: at the top dose activity change, negative = growth inhibition, most hits filed as inhibitors; hit rate 12% among 420,000; note: potency is the fitted concentration of half-maximal effect; nearly all actives have a fitted effect of over 55% in size
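Chicken DT40 Tdp1-/- cells complemented with human TDP1, 400 cells/well, exposed to compounds plus 20 nM camptothecin for at least 48 h at 37 C; viability read as ATP content by CellTiter-Glo luminescence.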
TDP1 inh: inhibitors of human tyrosyl-DNA phosphodiesterase TDP1 | hit rate 0.28% among 350,000 | Q9NUW8 | recombinant TDP1, AlphaScreen DNA substrate cleavage | Potency, µM (series often up to 130 µM), inactives show at the highest dose activity change, negative = inhibition, most hits filed as inhibitors | AID 485290; note: potency is the fitted concentration of half-maximal effect; nearly all actives have a fitted effect of over 40% in size
Target sequence (Q9NUW8 whole entry, looked up): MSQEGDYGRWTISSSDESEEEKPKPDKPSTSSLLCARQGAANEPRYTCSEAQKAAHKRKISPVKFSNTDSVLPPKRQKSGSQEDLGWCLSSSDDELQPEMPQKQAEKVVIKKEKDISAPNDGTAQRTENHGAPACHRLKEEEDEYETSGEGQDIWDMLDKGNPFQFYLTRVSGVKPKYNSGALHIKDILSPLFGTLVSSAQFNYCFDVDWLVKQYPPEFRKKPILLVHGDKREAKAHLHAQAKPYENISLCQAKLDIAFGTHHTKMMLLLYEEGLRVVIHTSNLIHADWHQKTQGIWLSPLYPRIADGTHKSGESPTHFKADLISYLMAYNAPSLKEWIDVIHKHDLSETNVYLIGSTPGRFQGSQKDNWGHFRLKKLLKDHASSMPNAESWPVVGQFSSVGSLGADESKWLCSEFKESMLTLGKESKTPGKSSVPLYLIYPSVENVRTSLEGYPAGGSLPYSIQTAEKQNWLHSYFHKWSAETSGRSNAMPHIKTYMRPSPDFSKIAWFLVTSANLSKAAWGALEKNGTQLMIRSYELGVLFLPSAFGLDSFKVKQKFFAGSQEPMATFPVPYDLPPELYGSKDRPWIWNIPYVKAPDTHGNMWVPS
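Here, a 5' biotin and 3' phosphotyrosine-FITC DNA oligonucleotide reports Tdp1 activity: intact substrate bridges AlphaScreen beads, while cleavage leaves a 3' phosphate and drops signal. All incubations at room temperature.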
Six1-Eya2 inh: Six1/Eya2 interaction inhibition. Q15475+O00167. activity change, % (no concentration beside the values). hit rate 0.56% among 360,000. AID 651725. AlphaScreen GST-Six1/His-Eya2 binding, biochemical; stronger effect = lower value; in the data active = activity change below about -65%; inconclusive = mostly about -30% to -63%
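Six1/Eya2 binding was read as AlphaScreen signal after compounds were pinned into GST-Six1 plus His-tagged Eya2 (5X stock 250/500 nM) in pH 8.0 Tris/NaCl/TCEP buffer, beads added, then incubated 1 h, 37 C, dark.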
CtBP-E1A inh: blocks the CtBP interaction with E1A | AlphaScreen GST-E1A/His-CtBP binding, 1536-well; stronger effect = lower value | activity change, % (test concentration not listed) | hit rate 0.49% among 340,000 | AID 651724; in the data active = activity change below about -65%; inconclusive = mostly about -30% to -63%
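Homogeneous bead-based format: GST-tagged E1A captured on glutathione donor beads, His-tagged CtBP on nickel acceptor beads; compounds precede bead addition by 2 h at 37 °C.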
* hit, by the source's call; u = inconclusive; x = not tested or not shown; [ ] = another dose, or the depositor's remark. Compounds with a hit are over-represented: about 18% of the library has one in this group of screens. Unless noted, calls come from the whole dose curve; as a rule, active = well fitted curve in the direction sought with a large enough effect; inconclusive = small, poorly fitted or top-dose-only effect, or another doubt; inactive = no such curve, though single readings can be large; an effect the other way counts as inactive or inconclusive. % is set by controls: 0 for no effect and ±100 for the full control effect.

SMILES	IL-1B inflam inh	DT40 TDP1 no CPT	DT40 TDP1 CPT	TDP1 inh	Six1-Eya2 inh	CtBP-E1A inh
COc1ccc2[nH]c(C)c(CCNC(=S)Nc3ccccc3C)c2c1	-10.1	u	18.4µM*	11.0%	-8.2	0.0
COc1cc(OC)cc(C(=O)Nc2ccc3c(c2)n(C)c(=O)n3C)c1	-25.3	7.5%	23.3%	4.9%	-18.1	-19.0
COC(=O)COc1ccc(S(=O)(=O)N2CCCCCC2)cc1C	-3.2	-3.3%	-5.3%	-12.4%	1.4	5.7
CCOc1ccc(C(=O)CCN2CCCCCC2)cc1	u	2.91µM*	3.66µM*	8.4%	2.9	5.5
Cc1nc(-c2cccc(S(=O)(=O)N3CCCC(C)C3)c2)cs1 (centres undefined)	-15.9	u	14.6µM*	3.1%	-6.2	4.4
N#CCc1c(C#N)c(N)nc(N2CCN(C=O)CC2)c1C#N	1.5	10.8%	-3.2%	1.6%	-15.0	x
CCOc1ccc(NC(=O)CN2CCN(c3ccccc3C)CC2)cc1S(=O)(=O)N1CCCC1	-5.0	u	u	1.3%	-6.2	5.8
COc1ccc(CN2CCC3(CCC(CNC(=O)c4ccnn4C)O3)CC2)c(C)c1C (centres undefined)	x	u	-29.2%	x	x	x
Clc1cccc(N2CCN(c3nc4ccccc4n4cnnc34)CC2)c1	x	u	u	4.9%	x	x
CCCCCC(=O)N1C[C@@H](O)[C@H](n2cc(-c3ccc(F)cc3)nn2)C[C@@H]1c1ccc(OC)cc1	u	u	u	x	-5.8	0.0
Cc1cc(Cl)c(S(=O)(=O)Nc2ccc3c(c2)OCCO3)cc1OCC(=O)NC1CCCCC1	-52.9*	u	u	3.5%	-5.4	0.7
O=[N+]([O-])c1cccc(-c2ccc(/C=N/NC(=S)NCc3ccco3)o2)c1	-10.6	16.4µM*	23.1µM*	x	-0.4	-4.5
Cc1cccc2c1CC(C)(C)N=C2C1=C(O)CCCC1=O	23.9	u	-26.6%	4.8%	5.7	7.7
COc1cc(-c2nc3ccc4ccccc4c3c3c2CCC3)cc(OC)c1O	-4.2	16.4µM*	20.6µM*	5.7%	-28.7	9.1
COc1ccc(OC)c(NC(=O)Nc2nc(C(N)c3ccccc3Cl)cs2)c1 (centres undefined)	-51.2*	u	u	x	-25.0	-13.5
CC(C)OC(=O)c1ccc(NC(=O)CSc2nc(-c3cccs3)cc(C(F)(F)F)n2)cc1	x	29.1µM*	16.4µM*	0.0%	x	x
CCOC(=O)N1CCN(S(=O)(=O)c2ccc(C(=O)N(CCCN(C)C)c3nc4ccc(Cl)cc4s3)cc2)CC1	-96.4*	18.4µM*	u	5.6%	0.6	-11.3
CC(/C=N\NC(=O)c1cccnc1)c1ccccc1 (centres undefined)	14.7	-0.6%	-2.5%	x	4.2	9.5
O=C(C[C@H]1C/C=C\CC[C@@H](Cc2ccc(F)cc2)C(=O)OC[C@H]2CCCN2C1=O)N[C@H](CO)Cc1ccccc1	-6.4	20.6µM*	u	1.1%	-0.1	-1.1
COc1ccccc1NC(=O)c1cc[n+]([O-])cc1	4.9	-19.7%	4.6%	x	13.7	x
CN1CC=C2C(C#N)=C(N)C(C#N)(C#N)C(c3cccc(Cl)c3Cl)C2C1 (centres undefined)	-103.2*	u	23.1µM*	9.3%	1.3	-5.1
O=C(NCC(=O)N1CCN(Cc2c(F)cccc2Cl)CC1)c1cccc(Cl)c1	-8.3	16.4µM*	6.51µM*	-3.6%	-4.5	-2.0
Cc1ccc(S(=O)(=O)N2CCN(C(=O)CCCN3C(=O)NC4(CCCC4)C3=O)CC2)cc1C	2.0	-27.3%	u	-0.4%	1.6	-12.6
CC(C)c1nc(Cl)c(C#N)c2c1CCC2	17.7	u	38.9%	-5.1%	10.6	7.7
CCc1nc(SCC(=O)Nc2ccnc3ccccc23)n[nH]1	12.0	-16.7%	-10.4%	3.3%	2.6	0.3
CCCCCCN1CCN(C2CN(Cc3cn(Cc4ccc(C)cc4)nn3)S(=O)(=O)C2)CC1 (centres undefined)	-14.1	25.9µM*	u	x	-2.0	-4.2

Assay outcomes from PubChem.
